HT1080 IDH1KD tx = HT-1080 IDH1 knockdown cell toxicity (counter line) | HT-1080 IDH1 knockdown viability, ATP luminescence, 48 h | Potency, µM (highest dose often 46.1 µM), most hits filed as cytotoxic | 2% of 360,000 active
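Luminescent ATP read-out (CellTiter-Glo, 10 min at room temperature) after 48 h compound exposure at 37 °C gave viability of IDH1-knockdown HT-1080 cells. Activity was normalised to DMSO and cell-free wells, then fitted as concentration-response curves.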
TGFb SMAD3 inh = blocks TGF-b signaling. HepG2 CAGA-GFP TGF-b/SMAD3 reporter, GFP fluorescence, 18 h; TGF-beta stimulated, 500 pg/mL final. Potency, µM (doses to about 46.1 µM), actives largely listed as inhibitors. 1.2% of 410,000 active; also: nearly all actives have a fitted effect of over 65% in size
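HEPG2 CAGA-GFP, 1000 cells/well; 2 h settle, 37 C; cpd via pin tool; TGF-b 500 pg/mL final; 18 h, 37 C; GFP imaging ex488/em500-530; %Activity normalised to -TGF-b and +DMSO controls; CRC fit, curve class.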
DT40 TDP1 no CPT = qHTS for Inhibitors of human tyrosyl-DNA phosphodiesterase 1 (TDP1): qHTS in cells in absence of CPT | DT40 Tdp1-/- hTDP1 cells, no CPT, ATP luminescence, 48 h | Potency, µM (doses to about 46.2 µM), most hits filed as inhibitors | 15% of 420,000 active | AID 686978, 2013; also: nearly all actives have a fitted effect of over 55% in size
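Camptothecin absent (DMSO only). Human TDP1-complemented DT40 knockout cells, 400 cells/well, 37 °C for minimum 48 hr; ATP measured via CellTiter-Glo, 30 min dark incubation, luminescence.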
HT1080-NT tox = kills 2HG-producing HT-1080-NT fibrosarcoma cells; HT-1080-NT fibrosarcoma viability, CellTiter-Glo ATP luminescence, 48 h; Potency, µM (doses to about 46.1 µM), most hits filed as cytotoxic; 1.6% of 360,000 active; AID 686970;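 also: NT is the 2HG producing partner of a matched IDH1 knockdown line; nearly all actives have a fitted effect of over 55% in size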
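750 cells/well, RPMI + 5% FBS; 2 h settle, compound pin-transfer, 48 h at 37 degrees C. CellTiter-Glo 10 min RT, luminescence. Normalized to DMSO and media-only wells.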
TDP1 cell CPT = DT40-hTDP1 cell growth loss with CPT | chicken DT40 Tdp1-/-;hTDP1 cells + 20 nM CPT, ATP luminescence, 48 h | Potency, µM (titrated, usually from 46.2 µM), actives largely listed as inhibitors | 12% of 420,000 active | AID 686979; also: nearly all actives have a fitted effect of over 55% in size
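Cell growth measured by CellTiter-Glo luminescence after a minimum 48 h, 37 C compound exposure with 20 nM CPT in Tdp1-knockout DT40 cells stably expressing hTDP1, seeded 400/well; qHTS titration format.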
HepG2 viability = counter-screen for TGF-b inhibitors: cytotoxicity in HepG2 cells | HepG2 CAGA-GFP viability, ATP luminescence, 18 h | AID 588856 | Potency, µM (doses to about 46.1 µM), actives largely listed as cytotoxic | 0.76% of 410,000 active
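CellTiter-Glo luminescence gave cytotoxicity after 18 hours at 37 degrees C. The cells were HepG2 CAGA-GFP in 1% FBS DMEM, stimulated with 500 pg/mL TGF-beta after compound addition. %Activity was normalised to no-cell wells (complete cell-killing) and DMSO (no toxicity), and curves were fitted and classified.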
A number is an active result; - = inactive; ? = inconclusive; . = no result shown; ! = repeats disagree. Sampled rows, rich in hits. Any-hit rate of the full collection: about 17%. Calls follow the shape of the dose curve; as a rule, active = well fitted curve in the direction sought with a large enough effect; inconclusive = small, poorly fitted or top-dose-only effect, or another doubt; inactive = no such curve, though single readings can be large; an effect the other way counts as inactive or inconclusive.

SMILES	HT1080 IDH1KD tx	TGFb SMAD3 inh	DT40 TDP1 no CPT	HT1080-NT tox	TDP1 cell CPT	HepG2 viability
Cc1cc(C)cc(N(C(=O)Cc2cccs2)C(C(=O)NC2CCCC2)c2ccc(C)o2)c1 (stereo unspecified)	-	?	?	-	?	-
COC(=O)c1cccc(NC(=O)C(C)(C)C)c1	-	-	-	-	-	-
COc1ccc(C(=O)NCc2nc(-c3cccc(C)c3)no2)cc1OC	.	?	16µM	.	?	-
CC(Oc1ccc(F)cc1)C(=O)Nc1ccccc1N1CCCCC1 (stereo unspecified)	-	?	16µM	-	?	-
CCOC(=O)c1cc2sccc2n1CC(=O)c1ccc2c(c1)OCCO2	-	-	13µM	-	15µM	-
CCOc1ccc(NC(=O)CSc2ccc(-c3ccccn3)nn2)cc1	-	-	?	-	?	-
CC(OC(=O)c1ccc(Br)o1)C(=O)NCC1CCCCC1 (stereo unspecified)	-	-	?	-	-	-
COc1ccccc1NC(=O)NNC(=O)CCc1ccccc1	-	-	-	-	-	-
N#Cc1ncn(C2OC(CO)C(O)C2O)c1N (stereo unspecified)	-	-	5.8µM	-	5.8µM	-
CCN(c1ccccc1)S(=O)(=O)c1ccc(N2CCN(c3ccc(OC)cc3)CC2)nc1	-	-	?	-	11.6µM	-
COC(=O)C1=C(C)NC(=S)N(C(C)=O)C1c1ccc(OC)c(OC)c1 (stereo unspecified)	?	?	-	?	-	-
O=C1c2ccccc2-c2nc3ccccc3nc21	-	-	?	-	?	-
O=C(N/N=C/c1ccccn1)c1ccc(NC(=O)c2cccc([N+](=O)[O-])c2)cc1	-	-	?	-	-	-
CCCn1nc(C(=O)Nc2nc3ccccc3[nH]2)c2ccccc2c1=O	-	-	16µM	-	?	-
COc1ccc(-c2cn3c(n2)sc2cc(C(=O)Nc4cc(OC)cc(OC)c4)ccc23)cc1	.	-	-	.	-	-
CCN(CC(=O)Nc1ccc(NC(C)=O)cc1)C(=O)c1cc(-c2ccccc2Cl)nc2ccccc12	-	-	15µM	?	?	-
CCc1ccc(-c2cn3c(n2)sc2cc(C(=O)NCCC4=CCCCC4)ccc23)cc1	.	?	?	.	?	-
Cc1nnc(NC(=O)c2ccc(S(=O)(=O)N3CCc4ccccc4C3)cc2)o1	-	-	?	-	?	-
Cc1ccc(CNCC(O)(c2ccccc2)c2ccc(F)cc2)cc1 (stereo unspecified)	-	-	21µM	-	?	-
C[C@@H]1CN([C@@H](C)CO)C(=O)CCCn2nncc2CO[C@@H]1CN(C)S(=O)(=O)c1ccc(Oc2ccccc2)nc1	-	-	?	-	?	-
CC(=O)N1CCCc2cc(S(=O)(=O)N(C)CC(=O)Nc3ccc(F)c(Cl)c3)ccc21	.	-	21µM	.	10µM	-
Cc1ccc(NC(=O)C(=O)NCC(c2cccnc2)N2CCN(Cc3ccccc3)CC2)cc1C (stereo unspecified)	.	-	16.4µM	.	16.4µM	-
Cc1cc(Br)cn2c(Cc3ccccc3)c(-c3ccccc3)nc12	-	-	?	-	29.1µM	-
Cn1c(=O)c2c(nc(CCC3CCCC3)n2C)n(C)c1=O	-	-	?	-	?	-
Cc1ccc(NC(=O)CSc2nc3n[nH]c(C)c3c(=N)n2-c2ccccc2C)cc1C	.	-	?	.	-	-
COc1ccccc1CCNC(=O)CCc1c(C)c2cc3c(C)coc3cc2oc1=O	.	-	?	.	16.4µM	-
O=C(c1ccncc1)N1CCC2(CC1)CN(C(c1ccccc1)c1ccccc1)C2	.	.	-	.	-	.
C=C1CCN(C(CC(C)C)C(=O)NN2CCOCC2)S(=O)(=O)c2ccccc21 (stereo unspecified)	.	-	.	.	.	-
Cc1ccc2c(c1)C(c1ccc(F)cc1)N(C(=O)c1ccc(S(=O)(=O)N3CCCCC3)cc1)CC(=O)N2 (stereo unspecified)	.	-	?	.	18µM	-

High-throughput results from PubChem BioAssay.
